TTR transcr act: TTR transcription activation, primary screen; SH-SY5Y TTR promoter Gaussia luciferase, luminescence; 100% = recombinant luciferase protein wells; activation, % at 16.7 µM; hit rate 1.3% among 92,000; AID 1117267;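 active = activation above the mean of all tested compounds plus 3 SD, cut at about 9.5% in these data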;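 also: cells exposed to compounds for one day before reading; 0% = median of all test compound wells on the plate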
TTR inh HuH7: HuH7 TTR transcription inhibition, counter-screen; shares compounds with TTR transcr act; HuH7 TTR promoter-Gaussia luciferase reporter, luminescence; inhibition, % at 16.7 µM; hit rate 4% among 1,100; AID 1117279;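 active = average inhibition above the solvent-only control wells' mean plus 3 SD, cut at about 15% in these data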;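 also: 0% = cells with DMSO only and 100% = cells with inhibitor control FD; inhibitors lower well luminescence so higher value means more inhibition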
TTR act confirm: confirmation of human transthyretin transcription activators; shares compounds with TTR transcr act; SHSY5Y TTR promoter Gaussia luciferase, luminescence; 100% = purified Lucia enzyme wells, no cells; activation, % at 16.7 µM; 1,100 tested, under 10 active;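 active = mean activation above a set limit taken from the earlier primary screen, cut at about 11% in these data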;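 also: 0% = DMSO-treated cells and 100% = recombinant Lucia luciferase without cells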
* marks the source's active call; other numbers are inactive results. Shown is part of a subset that was picked to be rich in hits.

SMILES | TTR transcr act | others
Cc1ccccc1CSc1nnc(C)c(=O)[nH]1 | 0
CC(C)(C)OC(=O)N1C(=O)[C@](OC(=O)c2ccccc2)(c2ccc(F)cc2)c2ccccc21 | 21* | TTR inh HuH7=4;TTR act confirm=-1
Cc1ccccc1-c1cc(C(=O)NCc2ccco2)n(CC2CC(c3cccnc3)=NO2)n1 (stereo not drawn) | 3
CN1CCc2c(sc3nc(SCC(=O)N4CCCCC4)n(-c4ccccc4)c(=O)c23)C1 | 8
COc1ccc(CCNC(=O)c2cc(-c3ccccc3)c(N3CCOCC3)s2)cc1OC | -3
CCNC(=O)Nc1ccc2c(c1)C(=O)N(C)[C@H]1CC[C@@H](CC(=O)NCCN3CCCC3)O[C@@H]1CO2 | 2
COC(=O)c1cn(-c2ccccc2)nc1-c1ccc(OC)cc1 | -3
C[C@H]1[C@@H](NC(=O)Cc2ccsc2)CC[C@@]23CCCN2C(=O)CCC[C@@H]13 | 2
Cc1cc(C)c2c(N)c3cccc(C)c3nc2n1 | 12* | TTR inh HuH7=-4;TTR act confirm=3
COc1ccc(C)cc1NC(=O)C(=O)NNC(=O)COc1ccc(Cl)cc1 | 2
O=C(O)c1cc(-c2ccccc2)nn1CC1CC(c2cccnc2)=NO1 (stereo not drawn) | 15* | TTR inh HuH7=-6;TTR act confirm=-1
Cc1ccc(S(=O)(=O)NNC(=O)c2sc(NS(=O)(=O)c3ccccc3)nc2C)cc1 | 0
O=C1NC[C@H](Cc2ccccc2)N(C[C@@H]2CCCN2C[C@H](Cc2ccccc2)N2C[C@H](Cc3ccc(O)cc3)N(CCc3ccccc3)C(=O)C2=O)C1=O | -2
CC(C)(C)C(=O)N1CCC(O)(CS(=O)(=O)Cc2ccccc2Cl)CC1 | 5
O=C1CCC[C@H]2C[C@H](NCc3ccc(Cl)c(Cl)c3)CC[C@]23CCCN13 | -1
CCN=C1S/C(=C/c2cc(C)n(-c3ccc(Cl)cc3F)c2C)C(=O)N1CC | -2
CC(C)(C)c1cc(C(=O)CCN2CCOCC2)cc(C(C)(C)C)c1O | -4
CC(C)CC(c1nnnn1C1CCCCC1)N1CCN(c2ncccn2)CC1 (stereo not drawn) | -1
COc1ccc([C@H]2C[C@H](n3cc(C4CC4)nn3)[C@@H](O)CN2C(=O)C2CCCCC2)cc1 | 1
CC(C)CC1(C)NC(=O)N(CC(=O)Nc2ccc3c(c2)CCC3)C1=O (stereo not drawn) | 11* | TTR inh HuH7=-26;TTR act confirm=1
COc1ccc2[nH]c3c(c2c1)CCN[C@]31C(=O)N(Cc2cn(Cc3ccccc3)nn2)c2ccccc21 | 2
COc1cccc(C(=O)Nc2nc(-c3ccncc3)cs2)c1 | -1
Cc1ccccc1CN1CCCCC(NC(=O)c2ccc(F)cc2)C1=O (stereo not drawn) | -2
Cc1cc(Cl)cc(C)c1OCCNCc1ccccc1 | -2
Fc1cccc(F)c1-c1nc2c(s1)CCc1onc(-c3ccc(Br)cc3)c1-2 | -1
SMILES | TTR transcr act | others
CCOC(=O)COc1ccc2c3c(c(=O)oc2c1C)CCC3 | 1
Cc1ccccc1Cn1cc(COC(=O)N(C)Cc2ccccc2)nn1 | 12* | TTR inh HuH7=18*;TTR act confirm=-1
COc1ccc(C(=O)C(C)C(C)=O)c(OCc2ccccc2)c1OC (stereo not drawn) | 14* | TTR inh HuH7=-20;TTR act confirm=-1
C[C@H]1[C@@H](OC(=O)Nc2cccc(Cl)c2)CC[C@@]23CCCN2C(=O)CCC[C@@H]13 | 0
O=C(OCc1ccccc1)c1cn(-c2ccccc2)nc1-c1ccncc1 | 18* | TTR inh HuH7=-10;TTR act confirm=-1
O=C(NC(=S)NN1CCCCC1c1cccnc1)c1ccc(Cl)cc1Cl (stereo not drawn) | -1
CC1CN(C(=O)c2ccc(COc3ccccc3Br)o2)CC(C)O1 (stereo not drawn) | 69* | TTR inh HuH7=-9;TTR act confirm=0
CCNc1ncnc2c1cnn2C1CCCCO1 (stereo not drawn) | -1
COc1ccc(-n2cnnc2SCC(=O)NCc2cccs2)cc1 | 3
COc1ccc(CCNC(=O)c2ccccc2Cl)cc1OC | 0
CC1(C)SC[C@H](C(=O)Nc2cccc(Cl)c2)N1C=O | 2
O=C1CCC[C@H]2C[C@H](NCc3cccc(I)c3)CC[C@]23CCCN13 | 3
O=C(COC(=O)c1ccccc1O)Nc1ccc(S(=O)(=O)N2CCCCC2)cc1 | -4
COc1ccc2[nH]cc(C(=O)CN3CCC(C)CC3)c2c1 | 0
CCOC(=O)[C@]12CCCC=C1N(Cc1ccc(OC)cc1)C(=O)[C@@H]2CC(=O)NCc1cccc2ccccc12 | -1
COC(=O)c1cc(NC(=O)c2c(C)noc2C)ccc1N1CCOCC1 | -1
O=C(NCc1ccccc1)c1ccc(C(=O)NCc2ccccc2)cc1 | -2
C=CCn1c(SCC(=O)NC2CC2)nnc1-c1cccs1 | -1
Cc1cccc(OCC(=O)NNC(=O)CCc2ccccc2)c1 | 0
CC1CCC2(CC1)CCC2NCc1ccc(Br)cc1 (stereo not drawn) | 2
CN(C)S(=O)(=O)c1cccc(COC(=O)c2cccnc2Cl)c1 | -1
O=C(COC(=O)CCSc1ccccc1)Nc1ccc(F)cc1Cl | 0
CN1CCN(NC(=O)c2ccc(COc3ccccc3Br)o2)CC1 | 5
COC(=O)[C@H](CC(C)C)NC(=O)NCc1ccc(Cl)cc1 | -1
Cc1[nH]c2ccccc2c1C(=O)CN1CCCC1 | 0
SMILES | TTR transcr act | others
CC(=O)c1sc(-c2ccccc2)cc1NS(=O)(=O)c1ccc(C)cc1 | 4
COc1ccccc1NC(=O)Cc1noc(CSc2nnc(N)s2)n1 | 11* | TTR inh HuH7=-21;TTR act confirm=1
Nc1ccc2ccccc2c1N=Nc1ccccc1 | -2
Cc1ccc(C(=O)O/N=C2\CCCc3ccccc32)cc1 | 23* | TTR inh HuH7=-2;TTR act confirm=0
O=C(OCc1cn(Cc2c(F)cccc2F)nn1)N1CCCC1 | 2
O=S(=O)(c1ccccc1)C1CC1(c1ccccc1)c1ccccc1 (stereo not drawn) | 14* | TTR inh HuH7=-3;TTR act confirm=0
O=C(c1cccc(Cl)c1)N1CCN(c2ccnc3cc(Cl)ccc23)CC1 | -3
O=C(NCCCN1CCOCC1)c1ccc(NS(=O)(=O)c2cccc([N+](=O)[O-])c2)cc1 | 0
Cc1ccc(NS(=O)(=O)c2ccc(C(=O)NCCN3CCOCC3)cc2)cc1 | 15* | TTR inh HuH7=-10;TTR act confirm=1
COc1ccc(S(=O)(=O)N(C)C[C@@H]2Oc3c(NC(=O)Nc4ccccc4)cccc3C(=O)N([C@@H](C)CO)C[C@H]2C)cc1 | 0
O=C(COc1ccccc1)Nc1c2c(nn1-c1ccc(F)cc1)CS(=O)(=O)C2 | 1
COC(=O)[C@]12C[C@H](CC(=O)N3CCN(C(=O)C4CC4)CC3)C(=O)N(Cc3ccc(Cl)cc3Cl)C1=C[C@H](C1CCCC1)O[C@@H]2C | 2
CCOCCCNC(=O)/C(C#N)=C/c1ccc([N+](=O)[O-])o1 | -6
CCCCC(=O)Nc1ccc(NCc2ccc(C)s2)cc1 | 1
C#CCOCCOCCOCCNc1nc(N2CCN(C(=O)[C@H](CCCCN)n3cc([C@@H](N)C(C)CC)nn3)CC2)nc(N2CCN(C(=O)[C@H](CCCCN)n3cc([C@@H](N)C(C)CC)nn3)CC2)n1 (stereo partly drawn) | 0

Screening data as filed in PubChem.
